From PubChem BioAssay
This is a sample that favours compounds with a hit; in the whole collection about 4% have one here.
HIF-2a inh: inhibitors of HIF-2a. inhibition, % at 18.8 µM. 786-0 RCC cells HIF-2a reporter, luciferase luminescence, overnight. AID 624352. 360,000 tested, 0.72% active;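 active = inhibition of the luminescence signal of 40% or more relative to plate controls, in a single-dose primary screen at 18.75 µM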
KKLEB cytotox: counter-screen for CF NF-kB inhibitors: cytotoxicity; 360,000 tested, 0.36% active; KKLEB CF airway cells viability, ATPlite luminescence, overnight; hits give low values; cells stimulated with P. aeruginosa culture filtrate; activity change (cytotoxicity), % at 5 µM;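 active = corrected activity change at or below -50% at 5 µM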
TWEAK Fn14 block: inhibitors of TWEAK-Fn14 interaction signaling. 360,000 tested, 2% active. inhibition, % at 10 µM. TWEAK-stimulated Fn14 reporter cells, luciferase luminescence, 8 h. AID 1159606; in the data active = inhibition above about 50%
TROY NFkB inh: TROY signaling inhibition; AID 1347056; Q293 LMP1-TROYcd NF-kB luciferase reporter, 4 h; inhibition, % at 10 µM; 360,000 tested, 0.98% active;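 active = compounds whose plate-normalised and pattern-corrected inhibition of the luciferase reporter signal at the single screening dose is 50% or more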
Peg3 prom inh: reduces Peg3 promoter-driven luciferase expression in HeLa; HeLa PEG-Prom luciferase reporter, luminescence, overnight; AID 588405; 360,000 tested, 1.7% active; inhibition, % at 20 µM;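 active = inhibition of at least 50% at 20 µM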
CF NFkB block: blocks PAF-induced NF-kB reporter in cystic fibrosis cells. inhibition, % at 5 µM. 360,000 tested, 0.86% active. KKLEB NF-kB-GFP reporter, GFP fluorescence overnight;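 active = at least 50% inhibition at 5 µM, scaled per plate between neutral and stimulator controls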;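 note: PAF is a Pseudomonas aeruginosa culture filtrate used as stimulus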
Hits are given with their value; n = inactive; x = no result given.

SMILES	HIF-2a inh	KKLEB cytotox	TWEAK Fn14 block	TROY NFkB inh	Peg3 prom inh	CF NFkB block
CC(=O)c1cccc(N(C(=O)c2ccco2)C(C(=O)NC2CCCC2)c2ccccc2F)c1 (centres undefined)	n	n	53.2	n	n	n
CCOc1ccc(S(=O)(=O)NCCSCc2ccco2)cc1	n	n	n	n	n	n
COc1ccc(/C=N/NC(=O)c2cc3c(OC)ccc(OC)c3[nH]2)cc1O	n	n	n	n	n	n
O=C(CCCSc1nc(-c2ccco2)cc(C(F)(F)F)n1)NCC1CCCO1 (centres undefined)	n	n	70.5	x	n	n
CCC(C)(C)c1ccc(Oc2cccc(C(=O)O)c2)cc1	n	n	n	n	n	n
O=c1[nH]c(=S)[nH]c2c1C(c1ccc(Br)cc1)c1c([nH]c(=S)[nH]c1=O)O2	n	n	76.7	n	n	n
CC(NCC(O)COc1ccc(Br)cc1)c1ccccc1 (centres undefined)	n	n	n	n	n	n
COc1ccc(N2C(=S)N(C(=O)c3ccccc3)C(=Nc3ccccc3)C2=Nc2ccccc2)cc1	n	n	74.7	n	n	n
O=C(CN1C(=O)C(=O)N(Cc2ccco2)C1=O)Nc1ccccc1	n	n	n	n	n	n
COc1ccc2c(c1)cc(C(=O)N[C@H](C(=O)N1CCC(C(=O)O)CC1)C(C)C)n2C	n	n	n	n	n	n
COc1ccc(/C=N/NC(=O)c2cccnc2)cc1CN1CCCc2ccccc21	n	n	n	n	n	n
COc1ccccc1CNC(=O)C(=O)c1cn(CC(=O)N2CCOCC2)c2ccccc12	n	n	n	n	n	n
CC(NCC(O)COc1ccc(S(=O)(=O)N2CCOCC2)cc1)c1ccccc1 (centres undefined)	n	n	n	n	n	n
O=[N+]([O-])/C=C\c1ccc(N2CCOCC2)cc1	54.9	n	52.5	53.4	n	n
CC(C)C(N)c1csc(NC(=O)Nc2cccc(C(F)(F)F)c2)n1 (centres undefined)	n	n	n	n	96.7	n
C[C@H]1[C@H](C)CC[C@]2(C(=O)O)CC[C@]3(C)C(=CC[C@@H]4[C@@]5(C)CC[C@H](O)C(C)(C)[C@@H]5CC[C@]43C)[C@H]12	n	n	n	n	52.9	n
Cc1ccc(O)c(Cc2cc(C)cc(Cc3cc(C)ccc3O)c2O)c1	n	n	n	n	56	n
Cc1ccc(NC(=S)NNC(=S)Nc2cccc(C(F)(F)F)c2)cc1	n	n	n	n	n	n
Cc1ccn2c(=O)nc(SCC(=O)N3CCCC3)nc2c1	n	n	n	n	n	n
O=[N+]([O-])c1ccc(O)c(C=Nc2ccc3c(c2)OCCO3)c1	n	n	67	56	n	n
CC1(NC(=O)Cc2c(F)cccc2Cl)CCS(=O)(=O)C1 (centres undefined)	n	n	n	n	n	n
O=C(O)c1cccc(-n2cccc2/C=C2/NC(=O)N(c3ccc(Cl)cc3)C2=O)c1	n	n	n	n	n	n
C/C(=N\NC(=O)c1ccccc1OCc1ccc(F)cc1)c1ccccn1	n	n	n	n	50	n
Cc1cccc(C)c1NC(=O)CSc1nnc(-c2ccco2)n1N	n	n	n	n	n	n
CCSc1ccc2cc(OC)ccc2[n+]1CC	n	n	n	n	n	n
SMILES	HIF-2a inh	KKLEB cytotox	TWEAK Fn14 block	TROY NFkB inh	Peg3 prom inh	CF NFkB block
Cc1cc(C)n(-c2ccc([N+](=O)[O-])cc2)n1	n	n	n	n	106.7	n
COc1ccc(C(=O)Nn2c(SCC(=O)c3ccccc3)nc3ccccc3c2=O)cc1	n	n	91.8	79.6	n	n
Cc1cc(NC(=O)c2ccc3c(c2)C(=O)N(C(C)(C)C)C3=O)no1	n	n	n	n	n	n
C[C@@H]1CN([C@H](C)CO)C(=O)CCCn2nncc2CO[C@H]1CN(C)Cc1ccccc1C(F)(F)F	n	n	n	n	n	n
COc1ccc(NC(=O)CSc2nc3ccccc3c(=O)n2CCCC(=O)NCC2CCCO2)c(OC)c1 (centres undefined)	n	n	n	n	n	n
Brc1ccc2c(c1)-c1ccccc1C1=NCCN12	n	n	n	n	87.3	n
CCc1cccc(NC(=O)CCS(=O)(=O)c2ccc(Br)cc2)c1	n	n	n	n	n	n
COc1ccc(-n2cccc2/C=C2/NC(=O)N(c3cccc(Cl)c3)C2=O)cc1	n	n	56.3	76.1	n	n
O=C(c1cnc(N2CCN(c3ncccn3)CC2)c2ccccc12)N1CCN(c2ccccn2)CC1	n	n	n	n	n	n
CCOC(=O)N1CCN(C(=O)COC(=O)c2cc(Cl)cc(Cl)c2)CC1	n	n	n	n	n	n
COC(=O)c1cc2ccccc2c(=O)s1	n	n	85	x	n	n
Cc1cc(C)c2sc(NC(=O)C3CC3)nc2c1	n	n	n	n	n	n
O=C(c1ccco1)N1CCN(c2ncnc3scc(-c4ccccc4)c23)CC1	n	n	n	n	n	n
Cc1ccc(NC(=O)c2ccc3c(=O)n4c(nc3c2)CCCCC4)nc1	n	n	n	n	n	n
O=[N+]([O-])c1ccc(O)c(C=Nc2cccc3ccccc23)c1	n	n	n	n	n	n
CCOc1ccc(N=Cc2c(O)c3ccccc3oc2=O)cc1	n	n	n	n	n	n
Cc1cc(NC(=O)CCC(=O)N(Cc2cccs2)C(C)(C)C(=O)NC2CCCCC2)no1	n	n	n	n	n	n
N/C(=N\OC(=O)CSc1ccccc1)c1ccncc1	n	n	n	n	n	n
O=C(Nc1nncs1)c1cccc(S(=O)(=O)N2CCc3ccccc32)c1	n	n	n	n	n	n
COc1ccc(OC)c(S(=O)(=O)N2c3ccccc3CC2C)c1 (centres undefined)	n	n	n	n	55.7	n
CCOC1=C2[C@H](c3ccccc3Cl)N(S(=O)(=O)c3ccc(C)cc3)C[C@H]2C(C#N)(C#N)C(C#N)(C#N)C1	61.4	n	n	n	n	n
COc1ccc(-n2ncc3c2CC(C)(C)CC3NC(=O)c2ocnc2C)cc1 (centres undefined)	n	n	n	n	n	n
CC(=O)Nc1ccc(S(=O)(=O)N(C)Cc2cnn(C)c2)cc1	n	n	n	n	n	n
CCOc1cccc(C(=O)Nc2nc(-c3ccc(S(=O)(=O)N4CCOCC4)cc3)cs2)c1	n	n	n	50	n	n
CCN(CC)CCNc1ncnc2c1sc1nc(N3CCOCC3)c3c(c12)CC(C)(C)SC3	n	n	n	n	103.6	n
NC(Cc1ccc(C(F)(F)F)cc1)c1csc(NC(=O)Nc2ccccc2)n1 (centres undefined)	n	n	n	n	93.7	n
OCCN1CCN(CC/C=C2/c3ccccc3Sc3ccc(Cl)cc32)CC1	n	n	n	n	87	n
